{
  "source": "PubChem BioAssay AID504834",
  "about": "(National Center for Advancing Translational Sciences (NCATS), 2011)",
  "note": "In all, about 320,000 compounds went through this assay and about 22,000 (6.9%) were called active. Not shown: some 27% with an inconclusive outcome. Shown is part of a subset that was picked to be rich in actives. A number with no mark means an inactive call. Calls follow the shape of the dose curve; as a rule, active = well fitted inhibition curve with a large enough effect; inconclusive = small, poorly fitted or top-dose-only effect, or another doubt; inactive = no such curve, though single readings can be large or run the other way. % is scaled to controls: 0 for no effect and ±100 for the full control effect; potency is read from the fitted curve at half-maximal effect.",
  "data": [
    {"test": "Primary qHTS for delayed death inhibitors of the malarial parasite plastid, 96 hour incubation", "settings": "P. falciparum luciferase reporter growth; series mostly up to 28.7 µM; activity change, negative = inhibition: at the top concentration", "outline": "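Erythrocytes infected with luciferase-expressing P. falciparum were dispensed at 2% hematocrit and 0.05% parasitemia (final), then incubated with compounds 96 hours at 37 C in 5% CO2. Luminescence after detection reagent addition reported growth.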", "units": {"activity change, negative = inhibition": "%"}, "values": [
      {"smiles": "O=[N+]([O-])c1ccc(N=Cc2c(O)ccc3ccccc23)cc1", "activity change, negative = inhibition": 17.6},
      {"smiles": "CC(Sc1nncs1)C(=O)NCc1ccc2c(c1)OCO2", "note": "(stereo unspecified)", "Potency": "13.1 µM (active)"},
      {"smiles": "CC(NC(=O)Nc1cccc([N+](=O)[O-])c1)c1ccc2c(c1)OCO2", "note": "(stereo unspecified)", "Potency": "2.08 µM (active)"},
      {"smiles": "O=S(=O)(NC(=S)Nc1ccccc1)c1ccc(F)cc1", "activity change, negative = inhibition": 25.1},
      {"smiles": "COC(=O)C1(O)CC(C(C)C)=NN1C(=O)c1ccc(Cl)cc1", "note": "(stereo unspecified)", "activity change, negative = inhibition": 14.7},
      {"smiles": "CS(=O)(=O)Nc1ccccc1N=C(c1ccccc1)c1ccccc1", "activity change, negative = inhibition": 3.7},
      {"smiles": "CCOc1ccccc1NC(=O)Cn1ncc2ccc([N+](=O)[O-])cc21", "activity change, negative = inhibition": 0.0479},
      {"smiles": "O=S(=O)([N-]c1nc2ccccc2nc1-[n+]1ccc(Cc2ccccc2)cc1)c1ccc(Br)s1", "Potency": "13.1 µM (active)"},
      {"smiles": "O=C(Nc1cccc(-c2nc3ccccc3[nH]2)c1)c1ccc(C(=O)Nc2cccc(-c3nc4ccccc4[nH]3)c2)cc1", "Potency": "0.37 µM (active)"},
      {"smiles": "O=C(CCc1nnc2ccc(NCCCN3CCCC3=O)nn12)NCc1ccccc1Cl", "activity change, negative = inhibition": -20.1},
      {"smiles": "COc1ccc(C(=O)OC(C)C(=O)NC2CCCC2)cc1S(=O)(=O)N1CCOCC1", "note": "(stereo unspecified)", "activity change, negative = inhibition": -6.55},
      {"smiles": "CCOC(=O)c1csc(NC(=O)c2ccc(S(=O)(=O)N3CCCC3)cc2)n1", "activity change, negative = inhibition": 5.07},
      {"smiles": "O=C(NC(=O)c1ccccc1)Nc1ccccc1O", "activity change, negative = inhibition": 37.6},
      {"smiles": "COc1ccc(-c2nc(CS(=O)CC(=O)N3CCC4(CC3)OCCO4)c(C)o2)cc1", "note": "(stereo unspecified)", "activity change, negative = inhibition": 39},
      {"smiles": "COCCCNC(=S)N1CCN(c2nc(-c3cccc(OC)c3)cs2)CC1", "activity change, negative = inhibition": 10.2},
      {"smiles": "COc1ccc(CNC(=O)C(C)NCc2ccccc2Cl)cc1", "note": "(stereo unspecified)", "activity change, negative = inhibition": 3.38},
      {"smiles": "Cc1cc(C(=O)OCC(=O)Nc2nccs2)c2ccccc2n1", "activity change, negative = inhibition": 20.5},
      {"smiles": "Cc1ccc(NC(=O)CCN2CCc3ccccc3C2)cc1", "activity change, negative = inhibition": -12.6},
      {"smiles": "CN(C)CCCN(C(=O)COc1ccccc1)c1nc2c(Cl)cccc2s1", "activity change, negative = inhibition": 50.2},
      {"smiles": "O=C(CNC(=O)Cc1ccccc1)N=Nc1c(O)[nH]c2ccc(Br)cc12", "activity change, negative = inhibition": 0.113},
      {"smiles": "CN(Cc1ccccc1)C(=O)c1ccc(NC2=NC3CS(=O)(=O)CC3S2)cc1", "note": "(stereo unspecified)", "activity change, negative = inhibition": 5.53},
      {"smiles": "CCc1ccc[n+](-c2nc([O-])sc2C=O)c1", "activity change, negative = inhibition": 3.32},
      {"smiles": "COc1cc(OC)cc(C(=O)Nc2ccc(S(=O)(=O)Nc3cc(C)on3)cc2)c1", "activity change, negative = inhibition": -24.9},
      {"smiles": "O=C1CCCN1CCCNC(=S)Nc1ccc(F)c(Cl)c1", "activity change, negative = inhibition": 4.63},
      {"smiles": "O=C(Nc1ccccn1)C1CCN(S(=O)(=O)c2ccc3c(c2)OCCO3)CC1", "activity change, negative = inhibition": 175},
      {"smiles": "COc1ccc(C2CC(c3ccc([N+](=O)[O-])cc3)=NN2C(C)=O)cc1", "note": "(stereo unspecified)", "activity change, negative = inhibition": -93.3},
      {"smiles": "CC(C)c1c(O)nc(SCCOc2ccc(Cl)cc2)[nH]c1=O", "activity change, negative = inhibition": 28.2},
      {"smiles": "CN(C(=O)COC(=O)c1cc(-c2ccco2)nc2ccccc12)C1CCS(=O)(=O)C1", "note": "(stereo unspecified)", "activity change, negative = inhibition": 3.3},
      {"smiles": "Cc1nc2nc(SCC(=O)Nc3cccc(F)c3)[nH]c2cc1Br", "activity change, negative = inhibition": 16.6},
      {"smiles": "CC(=O)Nc1ccc(S(=O)(=O)NC2Cc3ccccc3C2)cc1", "activity change, negative = inhibition": 3.82},
      {"smiles": "COc1ccc(N(CC(=O)NCC2CCCO2)C(=O)CCC(=O)Nc2nccs2)c(OC)c1", "note": "(stereo unspecified)", "activity change, negative = inhibition": -6.68},
      {"smiles": "NCCCCC(N)C(=O)O", "note": "(stereo unspecified)", "activity change, negative = inhibition": -8.26},
      {"smiles": "Cc1ccc(C)c(NC(=O)C(c2ccccc2)N2CCN(CC(=O)NC3CC3)CC2)c1", "note": "(stereo unspecified)", "Potency": "14.7 µM (active)"},
      {"smiles": "CCN(CC)CCn1c2c(c(SCC(=O)Nc3ccc(C(C)C)cc3)nc1=O)CCC2", "Potency": "4.15 µM (active)"},
      {"smiles": "Cc1ccc(NC(=O)Nc2ccccc2)c(Br)c1", "Potency": "7.38 µM (active)"},
      {"smiles": "CCCCn1c(N)c(N(CC(C)C)C(=O)C2CSC3(C)CCC(=O)N23)c(=O)[nH]c1=O", "note": "(stereo unspecified)", "activity change, negative = inhibition": -3.49},
      {"smiles": "Cc1ccc(NC(=O)C/C(N)=N/O)cc1Cl", "activity change, negative = inhibition": -9.25},
      {"smiles": "CN1CCN(Cc2nc3cc(NC(=O)COc4ccc([N+](=O)[O-])cc4)ccc3n2C)CC1", "activity change, negative = inhibition": -17.9},
      {"smiles": "COP1(=O)C[C@@H](O)[C@@H](O)[C@@H](COCc2ccccc2)O1", "note": "(stereo partly specified)", "activity change, negative = inhibition": 30.8},
      {"smiles": "Cc1ccc(N(C(=O)c2snc(C(N)=O)c2N)C(C(=O)NCC2CCCO2)c2c[nH]c3ccccc23)cc1", "note": "(stereo unspecified)", "activity change, negative = inhibition": 0},
      {"smiles": "O=C(Nc1ccc(NC(=O)c2ccc3c(c2)OCO3)cc1)c1cccc(Cl)c1", "activity change, negative = inhibition": -12.7},
      {"smiles": "CCOC(=O)C1(Cc2ccccc2C)CCCN(C(=O)CCc2c(C)noc2C)C1", "note": "(stereo unspecified)", "Potency": "11.7 µM (active)"},
      {"smiles": "CC(=O)Nc1ccc(S(=O)(=O)N2CCC(C(=O)N[C@@H](Cc3ccccc3)C(=O)O)CC2)cc1", "activity change, negative = inhibition": 16.2},
      {"smiles": "CCc1nccn1CCC(=O)N1CCCC(N2CCN(c3ccccc3F)CC2)C1", "note": "(stereo unspecified)", "activity change, negative = inhibition": 40.6},
      {"smiles": "Cc1ccc(S(=O)(=O)c2c[nH]c3ccc(Cl)cc3c2=O)cc1", "activity change, negative = inhibition": 32.9},
      {"smiles": "OC1CCCN(c2ncnc3c2nnn3Cc2c(F)cccc2Cl)C1", "note": "(stereo unspecified)", "activity change, negative = inhibition": 45.1},
      {"smiles": "C[C@H]1CCC(=O)N([C@H](CSc2ccccc2)Cc2ccccc2)CC1", "Potency": "11.7 µM (active)"},
      {"smiles": "Cc1[nH]nc(-c2ccc(OCc3cnn(-c4ccccc4)c3)cc2O)c1Oc1ccc(Cl)cc1", "Potency": "13.1 µM (active)"},
      {"smiles": "NS(=O)(=O)c1ccc(Nc2nc(-c3ccccc3)cs2)cc1", "activity change, negative = inhibition": 20.4},
      {"smiles": "COC(=O)C1=C(Nc2ccc(OC)cc2)C=C(C)C(C(=O)OC)C1c1ccc(C)cc1", "note": "(stereo unspecified)", "activity change, negative = inhibition": -9.49},
      {"smiles": "NC(=O)C1CC(=O)N(c2ccc(OCC(=O)NCc3ccccc3)cc2)C1", "note": "(stereo unspecified)", "activity change, negative = inhibition": 16.4},
      {"smiles": "COc1ccc(Cc2nnnn2CC(=O)O)cc1", "Potency": "1.65 µM (active)"},
      {"smiles": "COCCCn1c(SCC(=O)Nc2oc(C)c3c(C)n[nH]c(=O)c23)nc2sc3c(c2c1=O)CCC3", "activity change, negative = inhibition": -3.96},
      {"smiles": "CCCOc1ccc(Cc2c(O)nc(SC)[nH]c2=O)cc1C", "activity change, negative = inhibition": -14.5},
      {"smiles": "CCN(CC)S(=O)(=O)c1ccc(N2CCN(C)CC2)c(NC(=O)Nc2ccccc2F)c1", "Potency": "13.1 µM (active)"},
      {"smiles": "Cc1c(Cl)c([N+](=O)[O-])nn1Cc1ccc(C(=O)N/N=C\\c2cc(Cl)ccc2O)o1", "Potency": "3.7 µM (active)"},
      {"smiles": "COc1cccc(CNC(=O)C2CCCN(c3ncnc4c3nc3n4CCCCC3)C2)c1", "note": "(stereo unspecified)", "activity change, negative = inhibition": 23.4},
      {"smiles": "O=C(c1cccnc1)N1CCN(S(=O)(=O)c2cccs2)CC1", "activity change, negative = inhibition": 9.61},
      {"smiles": "Clc1ccc(Cn2ncc3c(NCc4cccnc4)ncnc32)cc1", "activity change, negative = inhibition": 24.1},
      {"smiles": "O=C(N=C1SC2CS(=O)(=O)CC2N1c1cc(Cl)ccc1Cl)C1CC1", "note": "(stereo unspecified)", "activity change, negative = inhibition": 27.7},
      {"smiles": "CSc1ncc(C(=O)NCCCc2ccccc2)c(C)n1", "activity change, negative = inhibition": 22.5}
    ]}
  ]
}
